RAM network inhibition data for 40 compounds are collected here from PubChem BioAssay.

A number with no mark means an inactive call.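 The calls were made as follows: active = RAM network inhibition above 8.4% in each of two replicates, 3 SD over the compound average; inconclusive = above 8.4% inhibition in only one replicate; inactive = 8.4% inhibition or less in each replicate.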

The assay is described as follows: RAM signaling pathway blockade in yeast – S. cerevisiae, Pdr1DBD-CYC8 efflux-inhibited sensitized strain, primary screen (AID 1298).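 Also: 0% = DMSO untreated cells without growth and 100% = 10 µM 1-NA-PP1 full growth; higher means more yeast growth rescued from 5-FOA killing.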 To be noted: S. cerevisiae cbk1-as DSE1-URA3 strain, 5-FOA growth OD615, 2 d; at 50 µM; stronger effect = higher value.
`CCOC(=O)C1CCN(C(=O)CN(c2ccc(Cl)c(C(F)(F)F)c2)S(C)(=O)=O)CC1`: the RAM network inhibition is 0.63%.
As for `CCOc1ccccc1C(=O)Nc1cc(=O)n(C)c(=O)n1C`, the figure is -2.04%; as for `Cc1ccc(-c2cc3nc4c(c(=O)n3[nH]2)CCCC4)cc1`, 5.06%.
As for `CCOC(=O)C(C)Sc1nnc(Cc2cc(=O)[nH]c(=O)[nH]2)n1-c1ccc(Cl)cc1` (stereo not given), the figure is 5.81%.
As for `c1nc(NCC2CCCO2)c2[nH]cnc2n1` (stereo not given), the figure is 1.7%; as for `O=C(Nc1ccc(Cl)cn1)c1cccnc1`, -0.47%.
For the compound `O=C1c2ccccc2C(=O)N1C/C=C/CN1C(=O)c2ccccc2C1=O`, the RAM network inhibition was 4.65%.
To `O=c1oc2c3c4c(cc2cc1-c1nc2ccccc2[nH]1)CCCN4CCC3` belongs 2.41%; to `CCCCC(=O)NCCc1cc2c(C)ccc(C)c2[nH]c1=O`, 0.32%.
On to `O=C(NCc1ccc(F)cc1)c1cc2ccccn2n1`, for which the RAM network inhibition was 1.1%.
In the case of `COc1cccc(C2C3=C(N=C4SCC(=O)N42)c2ccccc2CC3)c1OC` (stereo not given), the RAM network inhibition is 5.99%.
To `CCOC(=O)N1CCC(c2cc(=O)n3[nH]c(C)c(-c4ccc(F)cc4)c3n2)CC1` belongs 0.41%; to `C=CCn1c(=O)n(CCOC)c(=O)c2sc3ccccc3c21`, 1.71%.
To `Cc1ccc2cc(CCNC(=O)C(C)C)c(=O)[nH]c2c1C` belongs 6.36%; to `COc1ccc(S(=O)(=O)N2CCCC2C(=O)Nc2ccc(O)cc2)cc1` (stereo not given), 4.8%; to `Cc1cccc(-n2ncc3c(NCc4cccnc4)ncnc32)c1`, 2.13%.
For the compound `COc1cccc(NC(=O)C2CCCN(S(=O)(=O)c3cccc4cccnc34)C2)c1` (stereo not given), the RAM network inhibition is 3.85%.
Consider `CCc1nnc(NC(=O)COC(=O)CN2C(=O)c3ccccc3C2=O)s1`, for which the RAM network inhibition is 5.31%.
To `O=C(C1CCN(c2nnc(-n3cccc3)s2)CC1)N1CCc2ccccc2C1` belongs 6.43%; to `Cc1c(C(=O)NC2CC2)oc2ccc(S(=O)(=O)N3CCCCCC3)cc12`, 4.34%.
Take `Cc1sc2nc(SCC(=O)NCCO)n(C)c(=O)c2c1C`: the RAM network inhibition was 2.59%.
To `S=c1[nH]nc(-c2ccccc2)n1C1C=CCCC1` (stereo not given) belongs 2.63%.
With `c1ccc(N2CCN(Cc3cn4cccnc4n3)CC2)cc1`, the RAM network inhibition was 6.85%.
Turning to `CCCCc1ccc(NC(=O)C2CCCO2)cc1` (stereo not given), the RAM network inhibition was 3.17%.
To `Cc1[nH]c2ccccc2c(=O)c1CN1CCCCC1` belongs -0.21%; to `Cc1ccccc1-n1c(Cn2c(=O)sc3ccccc32)nnc1SCC(=O)N1CCCC1`, 8.27%.
As for `COc1ccccc1-n1c(=O)[nH]c2c(C(N)=O)nc(CC(C)C)nc21`, the figure is 2.83%.
As for `Cc1ccccc1-c1nc(CN2CCC(C(=O)N3CCC(C(N)=O)CC3)CC2)c(C)o1`, the figure is 2.99%.
`CCCCN(CC)CCCNC(=O)c1cc2c(=O)n(C)c3ccccc3c2n1C`: the RAM network inhibition is 1.02%.
On to `Cc1nn(-c2ccc(F)cc2)c2c1cc(C#N)c1nc3ccccc3n12`, for which the RAM network inhibition was 6.61%.
As for `CCCn1c(OC)nc2c1c(=O)n(C)c(=O)n2C`, the figure is 2.06%; as for `CCOC(=O)Cc1ccc(NS(=O)(=O)c2ccc(SC)cc2)cc1`, 2.83%; as for `CC(C)Sc1nc2c(c(=O)n1-c1ccc(F)cc1)SCC2`, 7.83%.
To `COc1cccc(C2CC(c3c(Cl)cccc3Cl)n3nc(N)nc3N2)c1` (stereo not given) belongs 6.92%; to `Cc1cccc(OCCNC(=O)c2ncn[nH]2)c1`, -0.32%.
To `COc1ccc(S(=O)(=O)N2CCN(c3ccc(C)cc3C)CC2)cc1OC` belongs 1.74%; to `CS(=O)(=O)NCCSCc1c(F)cccc1Cl`, 1.27%; to `CC(C)CCNC(=O)Cn1c(NCCC(C)C)nc2c1c(=O)n(C)c(=O)n2C`, -0.63%.
As for `CCOC(=O)N1CCC(NC(=O)C2CCCN(C(=O)c3cc4sccc4n3C)C2)CC1` (stereo not given), the RAM network inhibition is 0.11%.
As for `CCOC(=O)N1CCC(NC(=O)c2cc(C(=O)NC3CCCC3)ccc2CO)CC1`, the figure is 1.13%.
